High-throughput results deposited in PubChem BioAssay by National Center for Advancing Translational Sciences (NCATS).
Most compounds without a hit are left out; they make up all but 12% or so of the library.
Sfp PPTase inh: inhibitors of Bacillus subtilis Sfp phosphopantetheinyl transferase. 310,000 tested, 3.5% active. AID 1490. Q9F4F7. Biochemical Sfp PPTase activity, qHTS. Potency, µM, inactives show largest response in the series, negative = inhibition, actives largely listed as inhibitors;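 also: the enzyme is Sfp with the accession as filed and its product quenches rhodamine fluorescence; 0% = enzyme reaction without inhibitor and -100% = no enzyme wells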
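With Hepes-Na pH 7.6 buffer containing 10 mM MgCl2, Sfp (15 nM) modified BHQ-2-YbbR (12.5 uM) using rhodamine-CoA (5 uM). Two reads 30 minutes apart at 525/598 nm yielded each well's rate.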
HP1b binding inh: blocks HP1-beta chromodomain binding to methylated histone tails | AID 540317 | AlphaScreen HP1-beta / biotin-H3K9me3 peptide binding | 390,000 tested, 0.56% active | Potency, µM (series often up to 114 µM), without a hit: at the highest dose activity change, negative = inhibition, most hits filed as inhibitors; also: nearly all actives have a fitted effect of over 70% in size
Target sequence (P83916 whole entry, looked up): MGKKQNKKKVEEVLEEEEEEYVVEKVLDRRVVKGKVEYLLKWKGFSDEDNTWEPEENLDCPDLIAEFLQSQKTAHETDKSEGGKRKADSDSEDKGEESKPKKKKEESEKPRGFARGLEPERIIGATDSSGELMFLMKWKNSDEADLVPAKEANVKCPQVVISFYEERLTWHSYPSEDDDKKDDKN
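AlphaScreen: HP1-beta (50 nM) preformed 30 min with biotin-H3(1-18)K9me3 peptide (50 nM) in PBS pH 7.4, 0.01% Tween-20. Compound added for 30 min at RT, then streptavidin donor/nickel chelate acceptor beads (10 ug/mL) for 30 min.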
G9a block: inhibitors of human histone lysine methyltransferase G9a; Q96KQ7; G9a H3K9 monomethylation, AlphaScreen, 2 h; Potency, µM (highest dose often 102 µM), for the others: top-dose activity, negative = inhibition, actives largely listed as inhibitors; 350,000 tested, 8.8% active; also: % is scaled to controls: 0 for no effect and ±100 for the full control effect; nearly all actives have a fitted effect of over 75% in size
Target sequence (Q96KQ7 913-1193 limits assumed): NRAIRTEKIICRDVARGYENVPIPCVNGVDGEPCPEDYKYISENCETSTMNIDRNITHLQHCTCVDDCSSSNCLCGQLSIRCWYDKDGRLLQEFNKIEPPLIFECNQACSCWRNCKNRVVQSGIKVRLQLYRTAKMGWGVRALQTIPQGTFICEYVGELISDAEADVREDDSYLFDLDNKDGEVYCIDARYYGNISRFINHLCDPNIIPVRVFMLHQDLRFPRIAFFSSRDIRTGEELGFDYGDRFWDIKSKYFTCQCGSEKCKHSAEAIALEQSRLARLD
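Using a bead-based AlphaScreen, monomethylated H3K9 product from 2 h room-temperature reactions (G9a 20 nM, peptide 500 nM, SAM 20 uM) was detected with 0.5 ug/mL rabbit anti-H3K9me1 antibody.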
L3MBTL1 block: L3MBTL1 (human) inhibition; AlphaScreen L3MBTL1–H3K9me1 peptide binding; Potency, µM (top dose mostly 57.1 µM), for the others: top-dose activity, negative = inhibition, hits mostly inhibitors; 230,000 tested, 0.66% active; also: % is scaled to controls: 0 for no effect and ±100 for the full control effect; nearly all actives have a fitted effect of over 60% in size
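AlphaScreen assay: L3MBTL1 (50 nM final) was preincubated 30 min at room temperature with biotinylated H3(1-15)K9me1 peptide (75 nM final), then 30 min with library compounds; streptavidin donor and nickel chelate acceptor beads (10 ug/mL final) added, 30 min dark.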
BAZ2B block: BAZ2B (human) inhibition. Q9UIF8. AlphaScreen BAZ2B-H3K14Ac peptide displacement. Potency, µM (titrated, usually from 114 µM), without a hit: at the highest dose activity change, negative = inhibition, usual class: inhibitors. 360,000 tested, 4.4% active. AID 504333; also: % is scaled to controls: 0 for no effect and ±100 for the full control effect; nearly all actives have a fitted effect of over 60% in size
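Multi-concentration screen (max 110 uM) measuring displacement of acetylated histone H3 peptide from BAZ2B by AlphaScreen, using 50 nM protein, 50 nM peptide and 10 ug/mL streptavidin donor plus Ni-chelate acceptor beads.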
JMJD2A Tudor: blocks the human JMJD2A Tudor domain; 390,000 tested, 4.4% active; AlphaScreen JMJD2A-Tudor / H3K4me3 peptide binding; O75164; Potency, µM (titrated, usually from 114 µM), without a hit: at the top dose activity change, negative = inhibition, actives largely listed as inhibitors; also: % is scaled to controls: 0 for no effect and ±100 for the full control effect; nearly all actives have a fitted effect of over 50% in size
* = called active by the depositor; ? = inconclusive; nt = not tested or not shown; ! = repeats disagree; [ ] = dose if it differs, or a comment. Calls follow the shape of the dose curve; as a rule, active = well fitted curve in the direction sought with a large enough effect; inconclusive = small, poorly fitted or top-dose-only effect, or another doubt; inactive = no such curve, though single readings can be large; an effect the other way counts as inactive or inconclusive. Potency is read from the fitted curve at half-maximal effect.

SMILES	Sfp PPTase inh	HP1b binding inh	G9a block	L3MBTL1 block	BAZ2B block	JMJD2A Tudor
COc1cc(CNCc2ccccn2)ccc1OCc1ccc(Cl)c(Cl)c1	-9%	14%	50µM*	?	?	?
c1cncc(CNc2ncnc3ccc(-c4cccnc4)cc23)c1	79µM*	41%	1%[12.7 µM]	11%	-25%	?
COc1ccc(/C=N/Nc2ccccn2)cc1OC	56µM*	27%	1%	-20%	-27%	-20%
Cc1cc(N2CCCC2)ccc1/C=C1/C(=O)N(C)C(=S)N1C	-10%	?	2.5µM*	-12%	1.6µM*	?
Cc1nc2nc(SCC(=O)N(C)Cc3ccccc3)nn2c(C)c1Cc1ccccc1Cl	nt	19%	-8%[59 µM]	nt	-16%	-13%
COc1ccc(C(=S)N(C)C)cc1OC	45µM*	?	?	3%	-16%	-14%
CC1CCN(C(=O)COC(=O)c2cc3ccccc3cc2O)CC1	-9%	10%	8%[59 µM]	0%	nt	-16%[57.1 µM]
C#CCOCCOCCOCCNc1nc(N2CCN(C(=O)CCCCCCCCCCNC(=O)[C@H]([C@@H](C)CC)n3cc(CCCCN=C(N)N)nn3)CC2)nc(N2CCN(C(=O)CCCCCCCCCCNC(=O)[C@@H]([C@H](C)O)n3cc(C)nn3)CC2)n1	nt	?	12%[2.33 µM]	-7%	?	56µM*
CCCN(C(=O)c1c(-c2ccccc2)noc1C)c1c(N)n(Cc2ccccc2)c(=O)[nH]c1=O	nt	21%	-21%[0.0925 µM]	18%	-37%	0%
CC(/C=C\c1ccccc1)=C/C(=O)O	9%	28%	21%	nt	-10%	3%
Cc1cc(C)c(NC(=O)CCN2C(=O)c3ccccc3Sc3ncccc32)c(C)c1	nt	25%	16%[59 µM]	nt	?	2%
O=C(CSc1nncn1-c1ccccc1)Nc1ccc(N2CCOCC2)cc1	6%	-12%	nt	?	-6%	10µM*
CCOC(=O)C1CCC(CNCc2ccccc2C)CC1 (stereo not drawn)	5%	2%	50µM*	nt	0%	-5%
CC(=O)c1ccc(NC(=S)N2CCN(CCO)CC2)cc1	26%	21%	16%	2%	-1%	-17%
CC(=O)CCC(=O)O	8%	nt	32%[59 µM]	nt	nt	nt
COc1ccc(/C=C2/CC/C(=C\c3ccc(OC)c(OC)c3OC)C2=O)c(OC)c1OC	-3%	4%	7.9µM*	-11%	?	?
O=c1[nH]c(=S)[nH]nc1Cc1ccc(Cl)c(Cl)c1	25%	31%	50µM*	nt	16%	-9%
CCOc1ccccc1NC(=O)Cn1c(=O)n(-c2ccccc2)c(=O)c2c1c1cc(C)ccc1n2C	nt	40%	?	nt	-3%	-3%
COC(=O)c1cc(C(=O)OC)cc(-n2c(C)cc(C(=O)COC(=O)CNS(=O)(=O)c3ccc(C)cc3)c2C)c1	15%	-14%	?	?	-36%	-27%
COc1ccc2nc(SCC(=O)c3c(C)[nH]c4ccccc34)nc(C)c2c1	nt	12%	-38%[59 µM]	nt	?	-13%
CCCCc1cc2c(cn1)=C(OC(=O)c1ccc(Cl)nc1)C(C)(OC(=O)CC)C(=O)C=2 (stereo not drawn)	7%	nt	nt	nt	nt	nt
S=c1[nH]nc(COc2ccc(Cl)cc2Cl)n1-c1ccccc1	11%	30%	10µM*	1%	-30%	-34%
Cc1ccc(S(=O)(=O)NN2C(=O)/C(=C/c3cccs3)SC2=S)cc1	79µM*	-14%	20µM*	nt	?	?
CCCCCCCCCCOC(=O)NC1CCS(=O)(=O)C1 (stereo not drawn)	0%	47%	22%	nt	0%	6%
COc1ccc(-n2c(Cc3cccn3C)nnc2SCC(=O)NCc2ccc(F)cc2)cc1	-12%	5%	45µM*	-13%	?	-32%
CC1CCc2nn(CC(=O)Nc3ccc(F)cc3F)cc2C1 (stereo not drawn)	14%	50%	-12%[59 µM]	-3%	10%	-12%
